HT1080 IDH1KD tx – qHTS for induction of synthetic lethality in tumor cells producing 2HG: qHTS for the HT-1080-IDH1KD cell line | HT-1080 IDH1 knockdown viability, ATP luminescence, 48 h | Potency, µM (series often up to 46.1 µM), for inactives: at the top dose activity, negative = toxicity, hits mostly cytotoxic | 2% of 360,000 active | AID 686971, 2013;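 note: potency is the fitted concentration of half-maximal effect; 0% = DMSO wells and -100% = cell-free medium wells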
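% activity derives from luminescence (CellTiter-Glo), normalised to DMSO and no-cell wells. HT-1080-IDH1KD cells, 750/well, had 48 h compound exposure at 37 °C.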
TDP1 cell CPT – qHTS for Inhibitors of human tyrosyl-DNA phosphodiesterase 1 (TDP1): qHTS in cells in presence of CPT; Potency, µM (doses to about 46.2 µM), for the others: at the top dose activity change, negative = growth inhibition, usual class: inhibitors; chicken DT40 Tdp1-/-;hTDP1 cells + 20 nM CPT, ATP luminescence, 48 h; 12% of 420,000 active; note: potency is the fitted concentration of half-maximal effect; nearly all actives have a fitted effect of over 55% in size
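Chicken DT40 Tdp1-/- cells stably complemented with human TDP1 were seeded at 400 cells/well in medium containing 20 nM camptothecin, exposed to pin-transferred compounds, and grown at 37 °C for at least 48 hr. Viability was read as ATP luminescence.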
IL-1B inflam inh – qHTS for Inhibitors of Inflammasome Signaling: IL-1-beta AlphaLISA Primary Screen; activity change, % at 57.5 µM; THP-1 LPS/ATP IL-1B secretion, AlphaLISA, 16 h; hits give low values; AID 743279, 2014; 4.7% of 360,000 active; in the data active = activity change below about -50%; inconclusive = mostly about -30% to -49%
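THP-1 cells pretreated 1 hr with compounds (up to 57.5 uM final), then stimulated with LPS (250 ng/mL final) plus ATP (1.25 mM final); secreted IL-1B measured by AlphaLISA after 16 hr, decreased signal indicating inhibition.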
HT1080-NT tox – qHTS for induction of synthetic lethality in tumor cells producing 2HG: qHTS for the HT-1080-NT fibrosarcoma cell line | HT-1080-NT fibrosarcoma viability, CellTiter-Glo ATP luminescence, 48 h | Potency, µM (top dose mostly 46.1 µM), for inactives: top-dose activity, negative = less viability, hits mostly cytotoxic | 1.6% of 360,000 active | AID 686970, 2013;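 note: NT is the 2HG producing partner of a matched IDH1 knockdown line; potency is the fitted concentration of half-maximal effect; 0% = DMSO-treated cells and -100% = media-only wells without cells; nearly all actives have a fitted effect of over 55% in size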
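HT-1080-NT; 750 cells/well; 5% FBS RPMI; 48 h compound, 37 degrees C; CellTiter-Glo luminescence; curve fitting and curve-class assignment.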
DT40 TDP1 no CPT – qHTS for Inhibitors of human tyrosyl-DNA phosphodiesterase 1 (TDP1): qHTS in cells in absence of CPT. DT40 Tdp1-/- hTDP1 cells, no CPT, ATP luminescence, 48 h. Potency, µM (highest dose often 46.2 µM), inactives show top-dose activity change, negative = growth inhibition, most hits filed as inhibitors. 15% of 420,000 active. AID 686978, 2013; note: potency is the fitted concentration of half-maximal effect; nearly all actives have a fitted effect of over 55% in size
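Compound effects on proliferation are scored in DT40 Tdp1-/-;hTDP1 cells in the absence of CPT. ATP levels (CellTiter-Glo luminescence) are recorded after a ≥48 hr, 37 °C incubation.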
* hit, by the source's call; u = inconclusive; x = not tested or not shown; [ ] = dose if it differs, or a comment. This is a sample that favours compounds with a hit; in the whole collection about 19% have one here. Unless noted, calls come from the whole dose curve; as a rule, active = well fitted curve in the direction sought with a large enough effect; inconclusive = small, poorly fitted or top-dose-only effect, or another doubt; inactive = no such curve, though single readings can be large; an effect the other way counts as inactive or inconclusive. Unless noted, % is set by controls: 0 for no effect and ±100 for the full control effect.

SMILES	HT1080 IDH1KD tx	TDP1 cell CPT	IL-1B inflam inh	HT1080-NT tox	DT40 TDP1 no CPT
COc1ccccc1CNc1ncnc2c1cnn2-c1ccc(C)cc1	x	-27%	x	x	-12%
Cc1occc(=O)c1OC(=O)Nc1ccc(Cl)c(Cl)c1	u	2.9µM*	-78*	23µM*	4.6µM*
COc1ccc2c(c1)-c1nc(-n3ncc(C(=O)NCc4cccc(C)n4)c3C3CC3)ncc1CC2	x	1%[9.04 µM]	x	x	-16%
CCOC(=O)N1CCN(C(=O)c2ccc(Cn3c(=S)[nH]c4cc(C(=O)OC)ccc4c3=O)cc2)CC1	-3%	u	4	5%	8.2µM*
CCOc1cc2nc(-c3ccc(OC)c(OC)c3)nc(N3CCOCC3)c2cc1OC	u	21µM*	-30	u	u
CCC(=O)N1CCN(c2ccc(NC(=O)c3ccc4c(c3)OCCO4)cc2)CC1	u	-16%	19	-28%	10%
Cc1c(CCNC(=O)c2ccc(C(C)(C)C)cc2)sc2nc(-c3ccc(F)cc3)nn12	x	15µM*	x	x	13µM*
O=C(Cc1cccc(NC(=O)C2CCCN(C(=O)C3CCC3)C2)c1)Nc1cccc(C(=O)N2CCOCC2)c1 (centres undefined)	6%	-19%	-4	5%	-25%
COC(=O)CC1(c2ccc(OC)cc2)C(=O)c2ccccc2C1=O	u	2%	25	u	u
O=C(NCc1ccco1)C1(S(=O)(=O)c2ccc(Cl)cc2)CC1	1%	-12%	0	0%	-4%
CCC(C)n1c(SCc2ccc(C(C)(C)C)cc2)nc2ccsc2c1=O (centres undefined)	x	13µM*	x	x	13µM*
CCN(CC)S(=O)(=O)c1ccc(N/N=C/c2cc(OC)c(OC)cc2OC)nc1	1%	-5%	26	1%	u
CCOC(=O)c1sc2nc(SC)nc(-c3ccc(Cl)cc3)c2c1N	16%	21µM*	-3	11%	15µM*
O=C(OCC(=O)N1CCCC1)c1cc(Cl)ccc1[N+](=O)[O-]	11%	1%	-7	1%	-20%
COc1cc2cc(C(c3nnnn3C(C)(C)C)N3CCc4ccccc4C3)c(=O)[nH]c2cc1OC (centres undefined)	u	18µM*	-18	-26%	u
CC[C@H](C)[C@@H](CO)NC(=O)[C@H]1O[C@@H](n2ccc(N)nc2=O)[C@H](O)[C@@H]1O	13%	-11%	26	0%	-7%
Cc1cccc(C)c1NC(=O)C(c1ccccc1)N1CCC(Cc2ccccc2)CC1 (centres undefined)	8%	9.2µM*	28	23%	9.2µM*
O=C(CN1C(=O)C2(OCCO2)c2cc(Br)ccc21)NO	u	19%	-55*	u	-12%
COc1ccc(C2Nc3ccccc3C(=O)N2Cc2ccco2)cc1COc1ccccc1F (centres undefined)	-4%	u	-69*	-5%	u
COc1ccccc1C(=O)NC1CCN(C(=O)Nc2ccc(C)cc2)CC1	-8%	-6%	4	0%	-12%
CCOC(=O)c1c(NC(=O)Cc2cccs2)sc2c1CCCC2	8%	u	-10	5%	u
O=C(NCc1ccc(F)cc1)c1cnc(N2CCOCC2)c2ccccc12	x	u	x	x	16µM*
COc1ccc(C2OC3=C(Nc4cc(C)c(C)cc4N3)C2=O)cc1 (centres undefined)	13%	4%	6	4%	-1%
CCOc1ccc2nc(NC(=O)c3cccnc3)sc2c1	5%	-22%	-7	18%	-12%
COc1cc2c(cc1O)CCN[C@]21CS[C@@H]2c3c(OC(C)=O)c(C)c4c(c3[C@H](COC1=O)N1[C@@H]2[C@H]2c3c(cc(C)c(OC)c3O)C[C@@H]([C@@H]1O)N2C)OCO4	x	0.0043µM*	x	x	0.0043µM*
